In the antibiotic and cytotoxicity screens of Wong et al. (2023):
The whole screen tested about 39,000 compounds, of which about 3,300 (8.5%) were called active. This excerpt belongs to a sample that is enriched for actives.

Test system: HepG2
Assay: cytotoxicity call (relative viability < 0.9)
Details: 10 µM

| SMILES | cytotoxicity call |
| --- | --- |
| Cc1noc(C)c1S(=O)(=O)Nc1ccc2c(c1)C(=O)N([C@@H](C)CO)C[C@H](C)[C@@H](CN(C)Cc1ccc(C(F)(F)F)cc1)OCCCC[C@@H](C)O2 | inactive |
| C[C@@H]1CCCCO[C@@H](CN(C)S(C)(=O)=O)[C@H](C)CN([C@@H](C)CO)C(=O)c2cc(NS(C)(=O)=O)ccc2O1 | inactive |
| Nc1ccc(CCNc2ncnc3c2ncn3[C@@H]2O[C@H](CO)[C@@H](O)[C@H]2O)cc1 | inactive |
| C[C@@H]1CN([C@H](C)CO)C(=O)c2cccc(NS(=O)(=O)c3ccc(F)cc3)c2O[C@@H]1CN(C)Cc1ccncc1 | inactive |
| OCC1CCNCC1 | inactive |
| COc1ccc(S(=O)(=O)Nc2cccc3c2O[C@@H](CN(C)C(=O)Nc2c(C)noc2C)[C@H](C)CN([C@@H](C)CO)C3=O)cc1 | inactive |
| CO[C@@H]1CN(C)C(=O)c2ccc(NS(=O)(=O)c3cn(C)cn3)cc2OC[C@H](C)N(CCC(F)(F)F)C[C@@H]1C | inactive |
| CC(C)NC(=O)Nc1ccc2c(c1)C(=O)N([C@H](C)CO)C[C@@H](C)[C@H](CN(C)S(C)(=O)=O)OCCCC[C@H](C)O2 | inactive |
| C[C@H](CO)N1C[C@H](C)[C@@H](CN(C)C(=O)C2CCOCC2)Oc2ncc(C#CCc3ccccc3)cc2C1=O | inactive |
| CCSC1=C(C#N)C(=O)N[C@@H](CO)S1 | inactive |
| C[C@H]1CN([C@@H](C)CO)C(=O)Cc2cc(NC(=O)Nc3ccccc3)ccc2O[C@H]1CN(C)Cc1ccc(Cl)c(Cl)c1 | active |
| Cc1ccc(S(=O)(=O)Nc2ccc3c(c2)C(=O)N([C@@H](C)CO)C[C@H](C)[C@H](CN(C)S(=O)(=O)c2ccc(C)cc2)OCCCC[C@H](C)O3)cc1 | active |
| C[C@@H]1CCCCO[C@H](CN(C)C(=O)c2ccccc2)[C@@H](C)CN([C@H](C)CO)C(=O)c2cc(NS(=O)(=O)c3ccc(Cl)cc3)ccc2O1 | inactive |
| Cl.N=C(N)NCCCC(N)C(=O)O (stereo unspecified) | inactive |
| C[C@H](CO)N1C[C@H](C)[C@H](CN(C)C(=O)CN(C)C)Oc2cc(-c3cncnc3)ccc2S1(=O)=O | inactive |
| O=C(O)C=Cc1ccc(Cn2ccnc2)cc1 | active |
| C[C@H](CO)N1C[C@H](C)[C@H](CN(C)Cc2ccc(C(F)(F)F)cc2)Oc2ccc(NS(=O)(=O)c3ccc(Cl)cc3)cc2CC1=O | active |
